Source: PubChem (National Center for Advancing Translational Sciences (NCATS))
Only a selection was taken, and hits are over-represented in it overall.
Methyltransferases = Primary Screen for Target Class Profiling of Small Molecule Inhibitors of Methyltransferases. purified enzyme, MTase-Glo SAH luminescence; active compounds read low. calls only at 40 µM. hit rate 3.9% among 25,000. AID 1745853, 2022; call rule not given here
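Each enzyme was reacted with SAM and its substrate, with compounds tested once at 40 uM; SAH formed was read by MTase-Glo luminescence.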
* = called active by the depositor; i = inactive; + = active, no number. % is scaled to controls: 0 for no effect and ±100 for the full control effect.

SMILES	Methyltransferases
C=CCn1c(=O)c2ccc(C(=O)NC(C)C)cc2n2c(=O)n(CC(=O)Nc3cccc(C)c3)nc12	i
CN(C)CCOc1cc(-c2cn[nH]c2)ccc1NC(=O)C1COc2ccccc2O1 (stereo not drawn)	i
CCCn1c(=O)c2ccc(C(=O)NC3CCCC3)cc2n2c(=O)n(CC(=O)N(C)c3ccccc3)nc12	i
COCCn1c(CO)nnc1C1CC(NC(=O)c2cc(C)n3nc(C)cc3n2)C1 (stereo not drawn)	i
Cc1ccc(NS(=O)(=O)c2cc3[nH]c(=O)[nH]c3cc2C)cc1C	i
Cn1c(=O)n(C)c2cc(S(=O)(=O)N(Cc3ccccc3)C(=O)c3cccs3)ccc21	i
CN1c2cc(C(=O)NC3CCCCCC3)ccc2C(=O)N2CCCC21 (stereo not drawn)	i
CC(C)NC(=O)c1ccc2c(=O)n(Cc3ccccc3)c3nn(Cc4ccccc4Cl)c(=O)n3c2c1	i
CC(C)OCCCNC(=O)CCc1nnc2n(Cc3ccc(Cl)cc3)c(=O)c3ccccc3n12	i
C[C@H](Oc1ccc(S(C)(=O)=O)cc1C(=O)N1CCN(c2ncc(C(F)(F)F)cc2F)CC1)C(F)(F)F	i
COCC(=O)N1CCN2C(=O)N(C)C[C@H]2C1	i
CCCCCNc1nc2c(-c3cccc(C)c3)nnn2c2ccccc12	i
C[C@]12CC[C@@H]3c4ccc(O)c(O)c4CC[C@H]3[C@@H]1CCC2=O	+
CCCC1c2cccn2CCN1C(=O)Nc1cc(C)ccc1C (stereo not drawn)	i
C[C@@H](Oc1cc(-n2cnc3ccc(OC4CCN(C)CC4)cc32)sc1C(N)=O)c1ccccc1C(F)(F)F	+
O=S(=O)(Nc1ccccc1Cl)c1ccc2[nH]c3c(c2c1)CCCC3	i
C=CC(C)(CC/C=C(\C)CC/C=C(\C)CC(O)/C=C(\C)C(=O)O)O[C@@H]1O[C@H](CO)[C@@H](O)[C@H](O)[C@H]1O[C@@H]1O[C@H](CO)[C@@H](O)[C@H](O)[C@H]1O (stereo partly drawn)	i
CC(C)Oc1ccc(CN2C(=O)c3cc4occc4n3CC2(C)C(=O)NC2CCCC(C)C2C)cc1 (stereo not drawn)	i
COc1cc(C2Oc3c(OC)cc(CCCO)cc3C2CO)ccc1O (stereo not drawn)	+
CCc1cccc(N2C(=O)CSc3c(c4ccccc4n3C)C2C(=O)NCCC(C)C)c1 (stereo not drawn)	i
CCOc1ccc(C2c3cccn3-c3sc4c(c3CN2C(=O)Nc2ccc(F)cc2)CCCC4)cc1 (stereo not drawn)	i
COc1cc(/C=C2\CCCN([C@@H](C)c3ccc(F)cc3)C2=O)ccc1-n1cnc(C)c1	+
NCC(O)(CS(=O)(=O)O)c1ccc(Cl)cc1 (stereo not drawn)	i
COc1cc([C@@H]2Oc3c(OC)cc(CCCO)cc3[C@@H]2CO[C@@H]2O[C@H](CO)[C@@H](O)[C@H](O)[C@H]2O)ccc1O	i
COC(=O)c1ncn2c1C(=O)N(c1ccc(C(C)C)cc1)C(C)(C(=O)NC1CCCC1)C2 (stereo not drawn)	i
SMILES	Methyltransferases
CC(C)=CC/C=C(\C)[C@H]1CC[C@]2(C)[C@@H]1[C@H](O)C[C@@H]1[C@@]3(C)CC[C@H](O)C(C)(C)[C@@H]3[C@@H](O[C@@H]3O[C@H](CO)[C@@H](O)[C@H](O)[C@H]3O)C[C@]12C	i
Cc1cc(Cl)ccc1N1C(=O)c2cc(C(C)(C)C)nn2CC1(C)C(=O)NCCC(C)C (stereo not drawn)	i
CCCCNC(=O)c1ccc2c(=O)nc3c(-c4ccc(F)cc4)n[nH]n3c2c1	i
CCCNC(=O)c1c(-c2ccccc2)cc(=O)n2c1CCC2	i
COc1ccc(C2CC(=O)c3cc(-c4nc(-c5cccc([N+](=O)[O-])c5)cs4)c(=O)n(-c4ccccc4N)c3C2)cc1 (stereo not drawn)	+
CN1C(=O)c2cc(C(=O)NCc3ccc(Cl)cc3)nn2CC1(C)C(=O)NCc1ccc(F)cc1 (stereo not drawn)	i
CCS(=O)(=O)N1CCC(CCOC)(NC(=O)C2CC2)CC1	i
CCCn1c(=O)c2ccc(C(=O)NC(C)CC)cc2n2c(=O)n(CC(N)=O)nc12 (stereo not drawn)	i
CC(C)CCNC(=O)CCc1nnc2n(Cc3ccccc3Cl)c(=O)c3ccccc3n12	i
O=C(COCC(=O)N1CCN(C(c2ccccc2)c2ccccc2)CC1)Nc1ccc(Cl)cc1C(=O)O	+
CCOc1ccccc1CN1C(=O)c2cc3ccccc3n2CC1(C)C(=O)NCCC(C)C (stereo not drawn)	i
CCOCCCN1C(=O)c2cc3occc3n2CC1(C)C(=O)NC1CCC(C)CC1 (stereo not drawn)	i
C[C@H](Nc1cc2c(-c3ccc4c(c3)OCO4)noc2cn1)c1ccccc1	+
Cc1ccc(C)c(N2CCN(C(=O)c3ccc4c(=O)nc5c(-c6cccc(F)c6)n[nH]n5c4c3)CC2)c1	i
